Assay outcomes deposited in PubChem by National Center for Advancing Translational Sciences (NCATS).
PLK1 PBD inh: qHTS for Inhibitors of PLK1-PDB (polo-like kinase 1 - polo-box domain): Primary Screen; AID 720504, 2013; Plk1 PBD binding of FITC phosphopeptide, fluorescence polarization; 360,000 compounds, 2.8% hits; Potency, µM, hits mostly inhibitors; further: series mostly up to about 57 µM; nearly all actives have a fitted effect of over 65% in size
Target sequence (P53350 whole entry, looked up, the tested form may be a part): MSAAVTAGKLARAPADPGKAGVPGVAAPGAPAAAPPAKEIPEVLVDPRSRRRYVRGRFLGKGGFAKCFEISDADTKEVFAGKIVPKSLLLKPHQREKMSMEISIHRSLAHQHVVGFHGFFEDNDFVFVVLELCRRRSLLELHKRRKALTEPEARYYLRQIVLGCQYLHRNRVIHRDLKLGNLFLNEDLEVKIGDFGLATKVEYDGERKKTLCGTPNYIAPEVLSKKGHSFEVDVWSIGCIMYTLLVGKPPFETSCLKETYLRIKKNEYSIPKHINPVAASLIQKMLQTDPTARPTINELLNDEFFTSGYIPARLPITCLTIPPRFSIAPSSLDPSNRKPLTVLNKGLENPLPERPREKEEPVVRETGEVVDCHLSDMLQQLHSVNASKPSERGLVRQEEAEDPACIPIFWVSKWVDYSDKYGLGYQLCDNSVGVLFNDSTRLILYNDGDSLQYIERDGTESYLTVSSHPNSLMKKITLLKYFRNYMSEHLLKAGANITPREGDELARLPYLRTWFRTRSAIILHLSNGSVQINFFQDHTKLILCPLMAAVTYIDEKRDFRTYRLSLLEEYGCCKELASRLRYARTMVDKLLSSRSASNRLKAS
VDR inh: Inhibitors of the vitamin D receptor (VDR): qHTS; Potency, µM, actives largely listed as inhibitors; VDR-SRC2-3 peptide fluorescence polarization, 2 h; Vitamin D3 receptor (Homo sapiens), P11473; 400,000 compounds, 0.93% hits
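Signal is fluorescence polarization, reporting how far test compounds block the interaction of VDR with the SRC2-3 coregulator peptide after a 2 h room-temperature incubation.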
PI4K2A inh: qHTS for small molecular inhibitors of PI4K2A; purified PI4K2A, ADP-Glo luminescence, 1 h; hits give low values; activity change, negative = inhibition, % at 76.9 µM; 420,000 compounds, 0.13% hits; AID 1346378, 2018; in the data active means activity change below about -50%; inconclusive means mostly about -30% to -49%
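ADP-Glo luminescence measured ADP generated by PI4K2A enzyme (4 ug/mL before mixing) with 1.2 mM PI substrate (pre-mix) and 300 microM ATP (pre-mix). Tris pH7.5 buffer with MgCl2, Triton X-100; 1 h reaction at ambient temperature.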
KAT2A inh: qHTS Assay for Inhibitors of GCN5L2. Histone acetyltransferase KAT2A (Homo sapiens), Q92830. GCN5L2 HAT assay, ThioGlo1 CoA-SH fluorescence. Potency, µM (top dose mostly 58.9 µM), hits mostly inhibitors. 390,000 compounds, 0.21% hits
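GCN5L2 (20nM final) in 50mM HEPES, 0.1mM EDTA pH 7.5, 0.01% Tween-20 was preincubated 15 min at room temperature with compound, then given ThioGlo1 (50uM), H3(1-25) peptide (75uM) and acetyl-CoA (70uM); CoA-thiol fluorescence (Ex340/Em540) was read at 0 and 20 min.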
GLS inh: qHTS for Inhibitors of Glutaminase (GLS) | Glutaminase kidney isoform, mitochondrial (Homo sapiens), O94925 | GLS enzymatic activity, qHTS titration | Potency, µM (top dose mostly 45.5 µM), most hits filed as inhibitors | 410,000 compounds, 0.21% hits | AID 624170, 2012
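Two-point fluorescence kinetic (t0, 30 min RT) for hKGA; glutamate detected via glutamate oxidase–HRP–Amplex Red. Substrate: 1 mM L-glutamine solution; buffer 45 mM KH2PO4, pH 8.2.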
Numbers stand for hits; . = inactive; ? = inconclusive; / = no result given. A selection: hits, their analogues and other compounds. The true share with any hit is near 3.1%. Unless noted, the call rests on the fitted dose curve; in most records, active means well fitted curve in the direction sought with a large enough effect; inconclusive means small, poorly fitted or top-dose-only effect, or another doubt; inactive means no such curve, though single readings can be large; an effect the other way counts as inactive or inconclusive.

SMILES	PLK1 PBD inh	VDR inh	PI4K2A inh	KAT2A inh	GLS inh
Cc1ccc(NC(=S)Nc2cccc3cnccc23)cc1	26.7µM	?	.	.	.
CC1Cc2ccccc2N1c1nc(C2CC2)nc2c1nnn2Cc1ccccc1 (stereo unspecified)	.	.	.	?	.
COc1ccccc1NS(=O)(=O)c1cc(NC(=O)c2ccncc2)ccc1N1CCCC1	17µM	?	.	.	?
Oc1ccc(-c2ccccc2F)c2cccnc12	/	/	.	/	/
CC(=O)OCC(NC(=O)C(CCCCNC(=O)OCc1ccccc1)NC(=O)OC(C)(C)C)C1OC(n2ccc(=O)[nH]c2=O)C(OC(C)=O)C1OC(C)=O (stereo unspecified)	/	.	/	/	/
Cc1ccccc1-c1cncnc1NCCN1CCOCC1	/	?	/	.	/
CCN(CC)C(=O)c1sc2[nH]c(=S)n(-c3ccccc3)c(=O)c2c1C	.	.	.	.	.
O=C(c1ccc([N+](=O)[O-])cc1)N1CCCC1	.	.	.	.	.
Cc1csc2nc(COC(=O)c3ccccc3NC(=O)c3ccc(C(C)(C)C)cc3)cc(=O)n12	/	.	.	.	.
Cc1cc(C)c2nc(NCCCNC(=S)NCCCN(C)C)c(C#N)cc2c1	.	.	.	.	.
N#Cc1c(-c2ccncc2)c2c([nH]c1=O)-c1ccccc1OC2	/	/	/	.	/
CCCCCCN1C=CC(=C2C(=O)c3ccccc3C2=O)C=C1	.	.	.	.	.
CC(C)(C)OC(=O)NCc1cc2c(cc1/C=C/S(=O)(=O)NCc1ccc(F)cc1)OCO2	/	/	.	/	/
COc1ccc(/C=C(/C(=O)c2cccs2)N2C=CC=CC2=C(C#N)C#N)cc1	6µM	?	.	.	?
CCCCC(C(=O)O)C(C)CC(=O)Nc1nncs1 (stereo unspecified)	21µM	.	.	.	.
COc1cc2[nH]c(=S)nc(NCCc3ccc(C)cc3)c2cc1OC	29.9µM	.	.	.	.
COCCCN=C(c1ccco1)n1c(=S)nc(-c2ccco2)n(CCCOC)c1=S	18.9µM	?	.	?	.
C=CC[C@@]1(c2ccccc2)Oc2ccccc2-c2nc3ccccc3nc21	/	/	.	/	/
Cc1cc(C)cc(OC(=O)CS(=O)c2ccc(C(F)(F)F)cc2[N+](=O)[O-])c1 (stereo unspecified)	?	20µM	.	.	.
COc1ccc(C(=O)Cc2cc(OC)c(OC)cc2[N+](=O)[O-])c(OC)c1	.	.	.	.	11.2µM
O=C(NC1CCCCN(Cc2cccc(Cl)c2)C1=O)c1ccc2ccccc2c1 (stereo unspecified)	/	/	.	/	/
O=C(c1cccc2ccccc12)N1CCN(S(=O)(=O)c2ccccc2)CC1	/	.	/	/	/
CC(C)(C)C(=O)OCc1cn(-c2ccc(Cl)cc2)nn1	.	.	.	.	.
O=C(CCCOc1ccc(Cl)cc1Cl)N/N=C/c1cccc([N+](=O)[O-])c1	27µM	.	.	.	.
CN1CCc2c1nc1ccccc1c2N=C1CCCN1Cc1ccccc1	21µM	.	.	.	.
SMILES	PLK1 PBD inh	VDR inh	PI4K2A inh	KAT2A inh	GLS inh
CCCC(C)c1nnc(NC(=O)C2CC(=O)N(CCc3ccc(F)cc3)C2)s1 (stereo unspecified)	6µM	?	.	.	?
CCc1ccc(CN2CCC(n3nccc3NC(=O)c3ccccc3Cl)CC2)cc1	.	.	.	.	.
COc1ccc(Cl)cc1NC(=O)CN(C)C(=O)c1ccc(COc2ccccc2)cc1	.	.	.	.	.
CCOc1ccc(Oc2nc(NCC(C)C)nc(N3CCOCC3)n2)nn1	/	.	.	.	.
CCC[C@H]1[C@@H](OC(=O)NC2CCCCC2)CC[C@@]23CCCN2C(=O)CCC[C@@H]13	/	/	.	/	/
O=C(O)CCN1C(=O)CC(N2C(=O)/C(=C/c3ccc(Cl)cc3)SC2=S)C1=O (stereo unspecified)	24µM	.	.	?	.
COc1ccc(CN2CN3Cc4cc(F)ccc4C3CS2(=O)=O)cc1 (stereo unspecified)	/	/	.	/	/
O=C1NC(=S)S/C1=C\C=C\c1ccc([N+](=O)[O-])o1	21µM	.	.	.	.
CC(C)c1c(C(=O)N/N=C/c2ccc(OCc3ccc(F)cc3)cc2)nnn1-c1nonc1N	21.2µM	.	.	.	.
Cc1noc(C)c1C(=O)N1CCC[C@@]2(CCN(c3cccc(-c4ccccc4)c3)C2)C1	/	40µM	/	.	/
Cc1ccc(S(=O)(=O)Nc2cccc(-c3ccc(N4CCCCCC4)nn3)c2)c(C)c1	27µM	?	.	.	.
Cc1cnc(NS(=O)(=O)c2ccc(N)cc2)nc1	/	/	.	/	/
Cc1ccccc1-c1cc(N(C)Cc2ccco2)ncn1	/	45µM	/	.	/
CC(=O)Nc1nc(-c2ccccc2)c(-c2ccccc2)s1	/	.	/	/	/
C=CCN1C(=O)[C@@H](CC(=O)NCCCN2CCCC2=O)[C@]2(C(=O)OC)CCCCC=C12	/	/	.	/	/
Cc1cc(C)nc(N2CCN(C(=O)CSc3nc4ccccc4nc3N3CC(C)OC(C)C3)CC2)n1 (stereo unspecified)	/	/	.	/	/
CC(C)=CCC1=C(O)c2ccccc2C(=O)C1=O	/	25µM	/	.	/
CCOCCn1c(C2CCN(CCc3ccc(C(C)(C)C(=O)O)cc3)CC2)nc2ccccc21	/	/	.	/	/
Cc1ccc(-c2nc3[nH]c(=O)cc(NC(=O)C(C)C)n3n2)cc1	27µM	?	.	.	.
CC1(C)CC(=O)C(=CN2CCOCC2)C(=O)C1	.	.	.	.	.
CC(C)N(Cc1cnn(C)c1)Cc1nc(COc2ccccc2)no1	21µM	.	.	.	.
Cc1cccc(C)c1OCC1CNC(=O)O1 (stereo unspecified)	27µM	.	.	.	.
CCOC(=O)c1c(NC(=O)Cn2cnc([N+](=O)[O-])n2)sc2c1CCCC2	?	.	.	.	.
Oc1ccc(Cl)cc1-c1cc(-c2ccco2)[nH]n1	5.32µM	.	.	.	?
CCOc1cc(/C=C(\C#N)C(=O)Nc2cccc(C(=O)O)c2)ccc1OCc1ccc(Br)cc1	.	.	.	?	.
SMILES	PLK1 PBD inh	VDR inh	PI4K2A inh	KAT2A inh	GLS inh
CCOC(=O)C1(C)CCN1C(=O)CSc1ccccc1 (stereo unspecified)	.	/	.	/	.
O=C(O)CN1C(=O)/C(=C\c2cccc(OCc3ccccc3)c2)SC1=S	24µM	56µM	.	.	.
O=C(CCl)N1c2ccccc2SCC1c1ccccc1 (stereo unspecified)	3µM	?	.	.	.
Cc1cc(S(=O)(=O)ON2C(=O)c3ccccc3C2=O)ccc1F	6.7µM	32µM	.	.	.
Cc1ccc2nc3cc([N+](=O)[O-])cc([N+](=O)[O-])c3cc2c1	0.95µM	.	.	.	.
O=C(Nc1ccc(S(=O)(=O)N2CCCCC2)cc1)c1ccccc1Cl	29.9µM	.	.	.	.
COC(=O)[C@]12C[C@H](CC(=O)N3CCOCC3)C(=O)N(Cc3ccco3)C1=C[C@H](C(C)(C)C)O[C@@H]2C	/	/	.	/	/
O=C(O)/C(=C\c1ccc(F)cc1)c1ccc(-c2ccccc2)cc1	24µM	.	.	?	.
O=C(CS(=O)(=O)c1ccccc1)c1cc2cc(F)ccc2oc1=O	15µM	.	?	.	?
